Laboratory results from PubChem BioAssay (EPA / NIEHS).
Inconclusive results are not listed. Activity calls are given as the source filed them. The calls were made as follows, unless noted: active = hit-call score of the fitted dose curve at least 0.9, where 1 is the maximum; inactive = score below 0.9.

Molecular target: human Thyroid Receptor alpha (THRa1), THRA (gene 7067) (UniProt P10827)
Sequence (P10827 whole entry, looked up): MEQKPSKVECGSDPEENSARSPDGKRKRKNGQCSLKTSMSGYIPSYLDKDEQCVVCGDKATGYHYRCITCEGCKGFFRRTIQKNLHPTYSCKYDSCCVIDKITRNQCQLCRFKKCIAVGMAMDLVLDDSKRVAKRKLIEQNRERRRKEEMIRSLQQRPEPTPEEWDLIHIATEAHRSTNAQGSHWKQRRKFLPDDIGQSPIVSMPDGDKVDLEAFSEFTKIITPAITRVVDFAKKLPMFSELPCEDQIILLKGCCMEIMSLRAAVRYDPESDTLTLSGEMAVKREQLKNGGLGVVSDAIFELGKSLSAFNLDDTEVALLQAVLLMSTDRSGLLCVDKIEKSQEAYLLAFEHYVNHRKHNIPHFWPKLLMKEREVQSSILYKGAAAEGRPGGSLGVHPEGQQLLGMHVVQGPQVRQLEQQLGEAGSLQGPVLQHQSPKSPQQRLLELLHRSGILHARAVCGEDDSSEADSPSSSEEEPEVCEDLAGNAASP
Experiment: ATG_THRa1_TRANS: Attagene TRANS-FACTORIAL HepG2 Assay for human Thyroid Receptor alpha (THRa1) (AID 2283014; active = hit-call score of the fitted dose curve at least 0.9, where 1 is the maximum)
Settings: not given
Summary of the method: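 Measured here is mRNA from a GAL4-UAS reporter in transfected HepG2 cells carrying a Gal4-fused receptor, 24 h post-dose. DMSO served as negative control and baseline.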
For `CCCC(=O)OC/C=C(\C)CCC=C(C)C`, the outcome was “inactive”. With `CCCCCCC(O)CCCCCCCCCCC(=O)OC` (configuration not stated) the outcome was “inactive”. For `COC(=O)c1ccccc1`, the outcome was “inactive”. With `O=C(O)/C=C/C(=O)O` the outcome was “inactive”. For `O=S(=O)(O)c1cccc2ccccc12`, the outcome was “inactive”. In the case of `CC/C=C\CC/C=C/C(OCC)OCC`, the outcome is reported as “inactive”. For `C=CCOCC(CC)(CO)COCC=C`, the outcome was “inactive”. In the case of `CN1CCCC1`, the outcome is reported as “inactive”. With `CCC(C)=NO` the outcome was “inactive”. With `Cc1cc2nc3c(=O)[nH]c(=O)nc-3n(C[C@H](O)[C@H](O)[C@H](O)CO)c2cc1C` the outcome was “inactive”. In the case of `O=C(OCc1ccccc1)c1ccccc1`, the outcome is reported as “inactive”. In the case of `c1ccc(CNc2ncnc3nc[nH]c23)cc1`, the outcome is reported as “inactive”. With `CC(C)=CCOC(=O)c1ccccc1` the outcome was “inactive”. For `CC(C)(C)NC(=O)[C@@H]1CN(Cc2cccnc2)CCN1C[C@@H](O)C[C@@H](Cc1ccccc1)C(=O)N[C@H]1c2ccccc2C[C@H]1O`, the outcome was “inactive”. In the case of `Oc1cccc2ccccc12`, the outcome is reported as “inactive”. With `Oc1ccc(Oc2ccccc2)cc1` the outcome was “inactive”. With `CN(C)c1ccc(C(c2ccccc2)c2ccc(N(C)C)cc2)cc1` the outcome was “inactive”. For `c1ccc2c(c1)Oc1ccccc1S2`, the outcome was “inactive”. For `CCCCCC[C@@H](O)C/C=C\CCCCCCCC(=O)O`, the outcome was “inactive”.

Read-out: Interleukin-1 alpha (IL1a), IL1A (gene 3552)
Experiment: BSK_BE3C_IL1a: BioMAP Diversity Plus: BE3C Assay for Interleukin-1 alpha (IL1a) Biomarker Activity (AID 2283016)
Settings: primary human bronchial epithelial cells; actives raise or lower the signal
Summary of the method: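 IL-1a measured by ELISA after 24 h treatment of human primary bronchial epithelial cells, with gain or loss of signal fitted versus DMSO. Parallel cultures stained with SRB gauge overt cytotoxicity.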
With `CCCCCCC(O)CCCCCCCCCCC(=O)OC` (configuration not stated) the outcome was “inactive”. In the case of `CCC(C)=NO`, the outcome is reported as “inactive”. In the case of `Cc1cc(-n2nc3ccc(Cl)cc3n2)c(O)c(C(C)(C)C)c1`, the outcome is reported as “inactive”. With `Oc1cccc2ccccc12` the outcome was “inactive”. In the case of `CN(C)c1ccc(C(c2ccccc2)c2ccc(N(C)C)cc2)cc1`, the AC50 is reported as 5.43 µM (active). In the case of `CC[N+](CC)(CC(=O)Nc1c(C)cccc1C)Cc1ccccc1` (tested in a mixture with another compound), the outcome is reported as “inactive”.

Read-out: Monocyte Chemoattractant Protein-1 (MCP1), CCL2 (gene 6347)
Experiment: BSK_3C_MCP1: BioMAP Diversity Plus: 3C Assay for Monocyte Chemoattractant Protein-1 (MCP1) Biomarker Activity (AID 2283017)
Settings: primary human endothelial cells (HUVEC); actives raise or lower the signal
Summary of the method: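 Using human vascular primary endothelium, researchers measured MCP-1 by ELISA 24 h after treatment, with DMSO serving as negative control for bidirectional fitting.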
In the case of `CCCCCCC(O)CCCCCCCCCCC(=O)OC` (configuration not stated), the outcome is reported as “inactive”. For `CCC(C)=NO`, the outcome was “inactive”. For `Cc1cc(-n2nc3ccc(Cl)cc3n2)c(O)c(C(C)(C)C)c1`, the outcome was “inactive”. For `Oc1cccc2ccccc12`, the outcome was “inactive”. For `CN(C)c1ccc(C(c2ccccc2)c2ccc(N(C)C)cc2)cc1`, the AC50 was 11.9 µM (active). For `CC[N+](CC)(CC(=O)Nc1c(C)cccc1C)Cc1ccccc1` (tested in a mixture with another compound), the outcome was “inactive”.

Read-out: Monocyte Chemoattractant Protein-1 (MCP1), CCL2 (gene 6347)
Experiment: BSK_4H_MCP1: BioMAP Diversity Plus: 4H Assay for Monocyte Chemoattractant Protein-1 (MCP1) Biomarker Activity (AID 2283018)
Settings: primary human endothelial cells (HUVEC); actives raise or lower the signal
Summary of the method: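 ELISA of MCP-1 (CCL2) 24 h after chemical dosing of HUVEC in the BioMAP 4H system. Gain or loss versus DMSO fitted; parallel SRB staining (560 nm) tracked overt cytotoxicity.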
With `CCCCCCC(O)CCCCCCCCCCC(=O)OC` (configuration not stated) the AC50 was 8.39 µM (active). For `CCC(C)=NO`, the outcome was “inactive”. For `Cc1cc(-n2nc3ccc(Cl)cc3n2)c(O)c(C(C)(C)C)c1`, the outcome was “inactive”. For `Oc1cccc2ccccc12`, the outcome was “inactive”. With `CN(C)c1ccc(C(c2ccccc2)c2ccc(N(C)C)cc2)cc1` the AC50 was 4.5 µM (active). With `CC[N+](CC)(CC(=O)Nc1c(C)cccc1C)Cc1ccccc1` (tested in a mixture with another compound) the outcome was “inactive”.

Read-out: Human Leukocyte Antigen - DR isotype (HLADR), HLA-DRA (gene 3122)
Experiment: BSK_3C_HLADR: BioMAP Diversity Plus: 3C Assay for Human Leukocyte Antigen - DR isotype (HLADR) Biomarker Activity (AID 2283019);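 as to outcome: ELISA of cell-surface HLA-DR on HUVEC 24 h after dosing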
Settings: primary human endothelial cells (HUVEC); actives raise or lower the signal
Summary of the method: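 Compound added to primary HUVEC cultures, 24 h incubation, then HLA-DR determined by ELISA; endpoint derived by bidirectional fitting relative to DMSO negative control.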
For `CCCCCCC(O)CCCCCCCCCCC(=O)OC` (configuration not stated), the outcome was “inactive”. With `CCC(C)=NO` the outcome was “inactive”. With `Cc1cc(-n2nc3ccc(Cl)cc3n2)c(O)c(C(C)(C)C)c1` the outcome was “inactive”. For `Oc1cccc2ccccc12`, the AC50 was 10.5 µM (active). With `CN(C)c1ccc(C(c2ccccc2)c2ccc(N(C)C)cc2)cc1` the AC50 was 9.37 µM (active). For `CC[N+](CC)(CC(=O)Nc1c(C)cccc1C)Cc1ccccc1` (tested in a mixture with another compound), the outcome was “inactive”.

Read-out: Interleukin-8 (IL8), CXCL8 (gene 3576)
Experiment: BSK_3C_IL8: BioMAP Diversity Plus: 3C Assay for Interleukin-8 (IL8) Biomarker Activity (AID 2283020)
Settings: primary human endothelial cells (HUVEC); actives raise or lower the signal
Summary of the method: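 IL-8 was measured by ELISA in HUVEC cultures 24 h after chemical dosing, with gain or loss of signal fitted relative to DMSO. Parallel SRB total-protein staining tracked overt cytotoxicity.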
For `CCCCCCC(O)CCCCCCCCCCC(=O)OC` (configuration not stated), the outcome was “inactive”. In the case of `CCC(C)=NO`, the outcome is reported as “inactive”. For `Cc1cc(-n2nc3ccc(Cl)cc3n2)c(O)c(C(C)(C)C)c1`, the outcome was “inactive”. In the case of `Oc1cccc2ccccc12`, the outcome is reported as “inactive”. With `CN(C)c1ccc(C(c2ccccc2)c2ccc(N(C)C)cc2)cc1` the AC50 was 5.43 µM (active). With `CC[N+](CC)(CC(=O)Nc1c(C)cccc1C)Cc1ccccc1` (tested in a mixture with another compound) the outcome was “inactive”.

Read-out: Monokine induced gamma interferon (MIG), CXCL9 (gene 4283)
Experiment: BSK_3C_MIG: BioMAP Diversity Plus: 3C Assay for Monokine induced gamma interferon (MIG) Biomarker Activity (AID 2283021)
Settings: primary human endothelial cells (HUVEC); actives raise or lower the signal
Summary of the method: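 ELISA measurement of MIG in human umbilical vein endothelial cells 24 h after treatment. Cytotoxicity tracked by SRB staining in parallel cultures; gain or loss of signal fitted relative to DMSO.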
For `CCCCCCC(O)CCCCCCCCCCC(=O)OC` (configuration not stated), the outcome was “inactive”. In the case of `CCC(C)=NO`, the outcome is reported as “inactive”. With `Cc1cc(-n2nc3ccc(Cl)cc3n2)c(O)c(C(C)(C)C)c1` the outcome was “inactive”. In the case of `Oc1cccc2ccccc12`, the outcome is reported as “inactive”. With `CN(C)c1ccc(C(c2ccccc2)c2ccc(N(C)C)cc2)cc1` the outcome was “inactive”. In the case of `CC[N+](CC)(CC(=O)Nc1c(C)cccc1C)Cc1ccccc1` (tested in a mixture with another compound), the outcome is reported as “inactive”.

Molecular target: human Vitamin D Receptor (VDR), VDR (gene 7421) (UniProt P11473)
Sequence (P11473 whole entry, looked up): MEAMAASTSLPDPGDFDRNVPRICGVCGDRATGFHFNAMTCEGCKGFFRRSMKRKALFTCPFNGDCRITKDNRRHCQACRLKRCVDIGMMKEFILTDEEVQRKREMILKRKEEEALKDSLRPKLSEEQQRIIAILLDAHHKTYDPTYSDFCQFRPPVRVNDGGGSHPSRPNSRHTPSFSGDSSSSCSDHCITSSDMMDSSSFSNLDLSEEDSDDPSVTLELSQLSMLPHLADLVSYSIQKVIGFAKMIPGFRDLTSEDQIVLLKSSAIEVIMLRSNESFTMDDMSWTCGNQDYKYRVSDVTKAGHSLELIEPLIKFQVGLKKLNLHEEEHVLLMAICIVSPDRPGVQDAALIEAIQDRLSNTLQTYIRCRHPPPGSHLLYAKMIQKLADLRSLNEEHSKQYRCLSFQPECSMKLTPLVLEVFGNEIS
Experiment: ATG_VDR_TRANS: Attagene TRANS-FACTORIAL HepG2 Assay for human Vitamin D Receptor (VDR) (AID 2283022; active = hit-call score of the fitted dose curve at least 0.9, where 1 is the maximum)
Settings: not given
Summary of the method: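 Multiplexed TRANS reporter in HepG2; 24 h treatment; reporter mRNA by RT-PCR plus capillary electrophoresis; upregulation scored relative to DMSO.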
For `O=C1CCCCCCCCCCCCCC1`, the outcome was “inactive”. With `CCCCCCC(O)CCCCCCCCCCC(=O)OC` (configuration not stated) the outcome was “inactive”. For `COC(=O)c1ccccc1`, the outcome was “inactive”. With `O=C(O)/C=C/C(=O)O` the outcome was “inactive”. In the case of `CCc1cc(C(N)=S)ccn1`, the outcome is reported as “inactive”. With `CCC(C)=NO` the outcome was “inactive”. In the case of `C=C1CC[C@H]2C[C@@H]1C2(C)C`, the outcome is reported as “inactive”. For `COC(=O)[C@]1(C)CCC[C@@]2(C)[C@H]1CC=C1C=C(C(C)C)CC[C@@H]12`, the outcome was “inactive”. With `Oc1cccc2ccccc12` the outcome was “inactive”. In the case of `Oc1ccc(Oc2ccccc2)cc1`, the outcome is reported as “inactive”. For `CC(=O)CCc1ccccc1`, the outcome was “inactive”.

Read-out: not listed separately
Experiment: BSK_3C_SRB: Viability Assessment in the BioMAP Diversity Plus: 3C Assay (AID 2283023);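 also: cells read 24 h after compound dosing; fitted both ways against DMSO so a hit may be signal rise or drop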
Settings: primary human endothelial cells (HUVEC)
Summary of the method: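 Overt cytotoxicity is gauged in parallel confluent HUVEC cultures by SRB total-protein staining at the time of biomarker measurement, 24 h after dosing. Gain or loss of signal is fitted versus DMSO.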
For `CCCCCCC(O)CCCCCCCCCCC(=O)OC` (configuration not stated), the outcome was “inactive”. In the case of `CCC(C)=NO`, the outcome is reported as “inactive”. For `Cc1cc(-n2nc3ccc(Cl)cc3n2)c(O)c(C(C)(C)C)c1`, the AC50 was 0.342 µM (active). For `Oc1cccc2ccccc12`, the AC50 was 8.23 µM (active). With `CN(C)c1ccc(C(c2ccccc2)c2ccc(N(C)C)cc2)cc1` the AC50 was 9.62 µM (active). With `CC[N+](CC)(CC(=O)Nc1c(C)cccc1C)Cc1ccccc1` (tested in a mixture with another compound) the outcome was “inactive”.
